{
  "source": "PubChem BioAssay (NCI)",
  "note": "Compounds without any hit were thinned out: in the full panel of roughly 83,000, 20% have a hit.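 96-well plates, one dose, 48 hours. Percent growth reported; active if below 10.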 Values without a mark were called inactive. The source made the active and inactive calls.",
  "data": [
    {"tested_on": "HS 578T breast", "experiment": "NCI-60 one-dose screen, 48 h (100 = growth as untreated, 0 = no growth, -100 = all killed)", "conditions": "10 µM unless noted", "procedure": "Growth inhibition of the HS 578T human tumor cell line is measured as a screen for anti-cancer activity. Cells are grown in 96 well plates and exposed to the test compound for 48 hours. Compounds are tested at a single concentration, which is 10^-5 M for most compounds. The reported endpoint is percent growth (GI% or GIPRCNT), where numbers from 0 - 100% represent growth inhibition, and numbers from -100% - 0 represent cell death. For example, a value of 40 represents 60% growth inhibition. A value of 0 means no net growth occurred over the course of the experiment. A value of -40 indicates 40% of cells at the beginning of the experiment died by the end of the experiment. A value of -100 means all cells are dead at the end of the experiment.\nNCI-60 Human Tumor Cell Lines Screen was performed using the standard one-dose NCI protocol, which is described in more detail at https://dtp.cancer.gov/discovery_development/nci-60/default.htm.\nCompounds with GIPRCNT values below 10 were considered active. Activity score was based on GIPRCNT using the following formula: […]\nScore is 0 for GIPRCNT values of 100 or above, 50 for GIPRCNT values of 0, and 100 for GIPRCNT values of -100.", "values": [
      {"smiles": "CCOC1Oc2ccccc2C(=O)/C1=N/c1nccs1", "note": "(stereo not given)", "growth": "90.3%"},
      {"smiles": "Cc1cnc2nc(-c3ccc(N(C)C)cc3)cn2c1", "growth": "109%"},
      {"smiles": "O=C(Nc1cccc(-n2cc(-c3ccncc3)c(-c3cc(O)cc(Cl)c3)n2)c1)Nc1ccc(Cl)c(Cl)c1", "growth": "-6.42% (active)"},
      {"smiles": "CCOC(=O)c1sc(NC(=O)COc2cccc(/C=C3\\Cc4ccc(Cl)cc4C3=O)c2)nc1C", "growth": "110%"},
      {"smiles": "COc1cnc2c(c1)C(=O)c1c-2n(CCCn2ccnc2)c(=O)c2cc(F)ccc12", "growth": "15.5%"},
      {"smiles": "CC(=O)OCC(=O)[C@@]1(O)CC[C@H]2[C@@H]3CCC4=CC(=O)CC[C@]4(C)[C@@]3(F)[C@@H](O)C[C@@]21C", "growth": "112%"},
      {"smiles": "COc1ccc(CNC(=O)c2c(C)n([O-])c3ccc(OC)cc3[n+]2=O)cc1", "growth": "108%"},
      {"smiles": "COc1ccc(C2CC(c3ccc4c(c3)OCO4)=NN2C=O)cc1", "note": "(stereo not given)", "growth": "115%"},
      {"smiles": "COC(=O)CC1=C(c2ccc([N+](=O)[O-])cc2)CCC1=O", "growth": "114%"},
      {"smiles": "N/C(=N\\C(N)=N\\c1nc2ccccc2s1)c1ccnc(Cl)c1", "growth": "25.7%"},
      {"smiles": "CCCCCc1c(C)[nH]c(/C=C2\\N=C(c3ccc[nH]3)C=C2Oc2ccccc2)c1C", "growth": "-7.4% [100 µM] (active)"},
      {"smiles": "CN(C)CCCN=c1cc2c(=O)n(CCCN(C)C)c(=O)c3c(NCCCN(C)C)cc4c(O)n(CCCN(C)C)c(=O)c1c4c3-2", "growth": "-11.2% (active)"},
      {"smiles": "Nc1ccc2c(c1Br)Cc1ccccc1-2", "growth": "95.4%"},
      {"smiles": "Cc1ccc(C2=NNC(c3sc(Cl)nc3Cl)C2)cc1", "note": "(stereo not given)", "growth": "116%"},
      {"smiles": "Cc1nn2c(/C=C3/C(=O)Nc4cc(Cl)ccc43)c(-c3ccccc3)nc2s1", "growth": "-0.41% (active)"},
      {"smiles": "Cc1ccccc1NC(=O)NC(CC(N)=O)c1ccc2c(c1)nc(-c1cccc(Oc3ccc(C(C)(C)C)cc3)c1)n2CCCN1CCCCC1C", "note": "(stereo not given)", "growth": "6.75% (active)"},
      {"smiles": "Nc1ncnc2c1CN(Cc1ccccc1)CC2", "growth": "119%"},
      {"smiles": "O=C(Nc1ccc2c(c1)C(=O)c1ccccc1-2)c1ccccc1", "growth": "90.6%"},
      {"smiles": "O=C(Nc1ccccc1S)c1ccccc1", "growth": "103%"},
      {"smiles": "COc1cc(C2CC(c3ccc(C)cc3)=NN2C=O)ccc1OCCN(C)C", "note": "(stereo not given)", "growth": "87.5%"},
      {"smiles": "Nc1ccc(N=Nc2ccccc2)cc1[N+](=O)[O-]", "growth": "139%"},
      {"smiles": "COc1ccc(C(=O)/C=C/c2ccc(C)cc2)cc1OC", "growth": "107%"},
      {"smiles": "CCOC(=O)c1sc(NC(=O)COc2cccc(/C=C3\\CCc4cc(OC)ccc4C3=O)c2)nc1C", "growth": "91.7%"},
      {"smiles": "O=C(c1ccc(N2CCOCC2)cc1[N+](=O)[O-])N1CCOCC1", "growth": "33%"},
      {"smiles": "NC(=O)c1cc(Br)cc(Br)c1NS(=O)(=O)c1ccccc1", "growth": "105%"},
      {"smiles": "c1ccc(COc2ccc(Nc3ncnc4c3cnn4-c3ccccc3)cc2)cc1", "growth": "109%"},
      {"smiles": "COc1ccc(-c2cc(-c3cccnc3)nc(S(=O)(=O)CC(=O)Nc3ccc(C)cc3)c2C#N)cc1OC", "growth": "81.9%"},
      {"smiles": "CCOC(=O)C(C(=O)OCC)C1CCCCC1", "growth": "109%"},
      {"smiles": "CCCCCCCCN(CCO)CCCCCCCC", "growth": "117%"},
      {"smiles": "O=C(COc1cccc(/C=C2\\Cc3ccccc3C2=O)c1)c1ccc(Cl)cc1", "growth": "102%"},
      {"smiles": "CCCCN1c2nc3ccccc3cc2Sc2cc3ccccc3nc21", "growth": "99.8%"},
      {"smiles": "COc1ccc(/C=C2/SC(=Nc3c(C)nn(-c4ccccc4)c3N)NC2=O)cc1", "growth": "31.7%"},
      {"smiles": "COc1ccc(C2=NN(C(N)=S)C(c3ccc4c(c3)OCO4)C2)cc1", "note": "(stereo not given)", "growth": "-13% (active)"},
      {"smiles": "O=c1[nH]cc(Nc2cc(Cl)c3nonc3c2[N+](=O)[O-])c(=O)[nH]1", "growth": "47.8%"},
      {"smiles": "COc1ccc(-c2nc3sc4c(c3c(=O)[nH]2)CCCCCC4)cc1", "growth": "58.4%"},
      {"smiles": "COC(=O)C1CCN(S(=O)(=O)c2ccc(-c3ccccc3)cc2)CC1", "growth": "117%"},
      {"smiles": "O=C(COc1cccc(/C=C2\\Oc3ccc4ccccc4c3C2=O)c1)c1ccc(Cl)cc1", "growth": "92.8%"},
      {"smiles": "C1=C(Cc2ccccc2)n2cnc3ncnc(c32)S1", "growth": "75.3%"},
      {"smiles": "CCCCNCCCN(CCCC)CCCNCCCC", "growth": "80.2%"},
      {"smiles": "Cc1sc2nc3c4ccccc4c(NCCCN(C)C)nn3c(=O)c2c1C", "growth": "71.6%"}
    ]}
  ]
}
